Compound activity as filed in PubChem.
Hits are enriched below; roughly 2.7% of the tested compounds scored in any of these assays.
A549 tox-1: kills or reduces viability of A549 cells in Nrf2 counter-screen; Potency, µM (highest dose often 46 µM), inactives show at the highest dose activity change, negative = cytotoxicity, hits mostly inhibitors; 0.16% of 390,000 active; AID 504648; A549 ARE-Fluc cells, CellTiter-Fluor viability, 18-24 h; further: potency means the concentration at half of the fitted maximal effect; on the % scale 0 is the no-effect control and ±100 the full control effect
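A549 ARE_Fluc cells in 5% FBS OPTI-MEM were exposed to compounds in concentration-response for 18-24 h at 37 deg C. Viability was read by CellTiter-Fluor fluorescence (Ex 405/Em 525) after 30 min, before the luciferase read.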
12-LOX inh: inhibitors of human 12S-lipoxygenase ALOX12 | P18054 | purified 12hLO, xylenol orange hydroperoxide absorbance | 1.1% of 580,000 active | Potency, µM (top dose mostly 108 µM), for inactives: at the highest dose activity change, negative = inhibition, most hits filed as inhibitors | AID 1671190; further: potency means the concentration at half of the fitted maximal effect; on the % scale 0 is the no-effect control and ±100 the full control effect
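Purified human 12hLO at 150 nM in 25 mM Hepes, 0.01% Triton X-100, pH 7.0, preincubated 15 min at room temperature with compound. Reaction started with 40 uM arachidonic acid, 30 min at room temperature. Hydroperoxide measured by Fe-xylenol orange, 573/405 nm absorbance ratio.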
Nrf2 activator: activates Nrf2 signaling; Potency, µM (highest dose often 46.1 µM), for inactives: at the highest dose activation, hits mostly activators; 0.31% of 410,000 active; AREc32 ARE-luciferase reporter (MCF7-derived line), luminescence, 24 h; further: potency means the concentration at half of the fitted maximal effect; % of control where 0% means no effect; nearly all actives have a fitted effect of over 65% in size
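AREc32 cells carrying an ARE-driven firefly luciferase, 1000 cells/well in OPTI-MEM with 5% FBS, dosed after overnight attachment and incubated 24 hr at 37 deg C. Steady-Glo luminescence read after 30 min at RT.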
LDHA block: LDHA (human) enzyme inhibition; P00338; purified LDHA, NADH/diaphorase-resazurin fluorescence; active compounds read low; activity change, % (values are at about 110 or 230 µM); 0.15% of 480,000 active; in the data active means activity change below about -30%; inconclusive means mostly about -25% to -30%;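 further: plate controls were DMSO wells for no effect and wells without enzyme for full effect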
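LDH5 2 nM; NADH 0.06 mM, pyruvate 0.2 mM; 200 mM Tris pH 7.4, EDTA, Tween-20; 5 min RT. Detection: diaphorase 0.133 mg/mL + resazurin 37 µM, fluorescence ex540/em590 at 0 and 20 min; normalized to enzyme-free and DMSO wells.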
Nrf2 inh: blocks Nrf2 signaling | AID 504444 | A549 ARE-Fluc reporter, luciferase luminescence, 18-24 h | 2.1% of 360,000 active | Potency, µM (highest dose often 46 µM), for the others: top-dose activity change, negative = inhibition, most hits filed as inhibitors; further: potency means the concentration at half of the fitted maximal effect; on the % scale 0 is the no-effect control and ±100 the full control effect; nearly all actives have a fitted effect of over 60% in size
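A549 ARE_Fluc cells (5000/well, 5% FBS OPTI-MEM) pre-incubated 2 h, then treated with compounds 18-24 h at 37C/5% CO2 in concentration-response. CellTiter-Fluor viability read first; BugLite luciferase luminescence after 15 min at room temperature gives Nrf2 activity.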
IDH1 R132H inh: inhibitors of human mutant IDH1 R132H | O75874 | IDH1-R132H enzyme, NADPH consumption, diaphorase/resazurin fluorescence | Potency, µM (titrated, usually from 76.6 µM), for inactives: at the highest dose activity change, negative = inhibition, actives largely listed as inhibitors | 0.093% of 390,000 active; further: potency means the concentration at half of the fitted maximal effect; on the % scale 0 is the no-effect control and ±100 the full control effect; nearly all actives have a fitted effect of over 65% in size
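IDH1-R132H (0.5 ug/mL) preincubated 30 min with compound, then NADPH (0.016 mM) and alpha-KG (2 mM) added; 80 min at RT, pH 7.5. Remaining NADPH coupled via diaphorase/resazurin to fluorescence (540/590 nm); concentration-response curves normalized to no-enzyme control.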
FLuc counter 3: counter-screen for Nrf2 inhibitors: firefly luciferase enzyme inhibition; shares compounds with Nrf2 inh; purified firefly luciferase, luminescence inhibition; Potency, µM (series often up to 57.5 µM), for inactives: at the highest dose activity change, negative = inhibition, most hits filed as inhibitors; 4% of 1,400 active; further: potency means the concentration at half of the fitted maximal effect; on the % scale 0 is the no-effect control and ±100 the full control effect; nearly all actives have a fitted effect of over 65% in size
Target sequence (P08659 whole entry, looked up): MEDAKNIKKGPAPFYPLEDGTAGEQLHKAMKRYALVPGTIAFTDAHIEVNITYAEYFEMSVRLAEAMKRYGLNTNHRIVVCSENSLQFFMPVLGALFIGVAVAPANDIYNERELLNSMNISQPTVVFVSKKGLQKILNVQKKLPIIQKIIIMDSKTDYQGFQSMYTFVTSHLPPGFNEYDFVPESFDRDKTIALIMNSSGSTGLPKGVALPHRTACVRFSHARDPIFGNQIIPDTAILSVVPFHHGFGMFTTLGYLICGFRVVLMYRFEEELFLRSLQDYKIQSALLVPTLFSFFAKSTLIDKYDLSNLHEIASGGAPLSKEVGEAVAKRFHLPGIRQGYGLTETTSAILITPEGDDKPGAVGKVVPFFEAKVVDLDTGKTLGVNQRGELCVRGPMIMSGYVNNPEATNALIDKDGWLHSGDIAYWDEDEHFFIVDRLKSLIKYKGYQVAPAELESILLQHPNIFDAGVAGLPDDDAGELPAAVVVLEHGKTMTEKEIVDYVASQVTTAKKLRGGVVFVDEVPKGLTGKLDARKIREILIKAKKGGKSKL
A549 tox-2: A549 cytotoxicity, Nrf2 inhibitor counterscreen. shares compounds with Nrf2 inh. A549 ARE-Fluc cells, cytotoxicity counterscreen. Potency, µM (highest dose often 46.1 µM), inactives show at the top dose activity change, negative = cytotoxicity, usual class: inhibitors. 2% of 1,400 active. AID 720523;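 further: potency means the concentration at half of the fitted maximal effect; cells exposed to compounds for 18 to 24 hours; on the % scale 0 is the no-effect control and ±100 the full control effect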
ARE-Fluc inh: Nrf2 inhibition confirmed, A549 ARE-luciferase. A549 ARE-firefly luciferase reporter, luminescence. shares compounds with Nrf2 inh. 74% of 1,400 active. Potency, µM (doses to about 46.1 µM), for the others: at the highest dose activity change, negative = inhibition, actives largely listed as inhibitors; further: potency means the concentration at half of the fitted maximal effect; on the % scale 0 is the no-effect control and ±100 the full control effect; nearly all actives have a fitted effect of over 65% in size
Numbers without * were called inactive; ? = inconclusive; / = not tested or not shown; [ ] = another dose, or the depositor's remark. Unless noted, the call rests on the fitted dose curve; in most records, active means well fitted curve in the direction sought with a large enough effect; inconclusive means small, poorly fitted or top-dose-only effect, or another doubt; inactive means no such curve, though single readings can be large; an effect the other way counts as inactive or inconclusive.

SMILES | A549 tox-1 | 12-LOX inh | Nrf2 activator | LDHA block | Nrf2 inh | IDH1 R132H inh | FLuc counter 3 | A549 tox-2 | ARE-Fluc inh
C#CCN(C)C[C@H]1CN2CC[C@H]1C[C@@H]2CNC(=O)c1ccccc1 | / | 16.4%[176 µM] | / | / | / | / | / | / | /
C[C@]12CC[C@H](O)C[C@H]1CCC1C2CC[C@]2(C)[C@@H](c3ccc(=O)oc3)C[C@H]3O[C@]132 (stereo not given in full) | / | 1.6% | / | 2.5 | / | / | -1.8% | ? | 1.46µM*
C[C@@H]1O[C@@H](O[C@@H]2C=C3CC[C@@H]4[C@@H](CC[C@]5(C)[C@H](c6ccc(=O)oc6)CC[C@@]45O)[C@@]3(C)CC2)[C@H](O)[C@H](O)[C@H]1O | / | -2.7%[57.4 µM] | / | -1.9 | / | / | 1.6% | ? | 0.0103µM*
Cn1cc(CN2CCOC[C@H](O)C2)c2ccccc21 | / | 1.1%[176 µM] | / | / | / | / | / | / | /
CNc1ccc2nc3ccccc3[n+](C)c2c1 | 7.31µM* | 56.1% | -0.2% | 7.4 | 6.51µM* | 16.1% | / | / | /
O=C1C(=O)c2ccccc2-c2ccccc21 | ? | -21.9% | -2.7% | 18.8 | 18.4µM* | -15.6% | / | / | /
CCn1c(C)c(C(=O)NCc2cccnc2)c2cc(OC)ccc21 | / | 13.2% | / | -5.3 | / | / | / | / | /
COc1ccc(CC2C(=O)NC(C)C(=O)N(C)C3C(=O)N(C)C(Cc4ccc(O)c(c4)Oc4ccc(cc4)C3O)C(=O)NC(C)C(=O)NC(C)C(=O)N2C)cc1 (stereo not given) | ? | -4.4% | -1.7% | 1.5 | 1.3µM* | 2.8% | 3.4% | ? | 0.411µM*
C[C@]12CC[C@H](O)C[C@H]1CC[C@@H]1[C@@H]2C[C@@H](O)[C@]2(C)[C@@H](C3=CC(=O)OC3)CC[C@]12O | ? | -1.3% | -3.5% | -1.8 | 0.461µM* | 14.8% | 0.5% | ? | 0.461µM*
CCc1ccc(CN2CCN(Cc3cc(Br)ccc3O)CC2)cc1 | 2.9% | 0.631µM* | 0.5% | -17.9 | ? | 2.0% | / | / | /
CC1=CC2OC3CC4OC(=O)C=CC=CC(C(C)O)OCC(O)C5(C)OC5C(=O)OCC2(CC1O)C4(C)C31CO1 (stereo not given) | / | 6.8% | -2.0% | -12.8 | 0.411µM* | 5.3% | -1.6% | / | 0.259µM*
O=C(CCCCCCCCCCC(=O)NCc1cccnc1)NCc1cccnc1 | -1.1% | 0.0% | 0.2% | 2.7 | ? | 12.0% | 3.7% | -5.5% | ?
Cc1nn(C(C)(C)C)c(C)c1/C=N/OC(=O)Nc1ccc(Cl)c(Cl)c1 | 6.8% | 4.3% | -2.3% | 0.5 | 1.84µM* | 4.2% | / | / | /
CC(N)C(=O)NC1C2C(=C(O)CC(O)C2O)C(=O)OC1(C)C(Cl)Cl (stereo not given) | 2.06µM* | ? | -2.0% | 0.2 | 1.64µM* | -0.8% | / | / | /
COC(=O)C1=C(c2ccc(-c3ccccc3)c(F)c2)C[C@@H]2CC[C@H]1N2C(=O)NCC1CC1 | ? | -0.2% | -0.5% | -4.6 | 13µM* | -0.1% | / | / | /
C[C@]12CC[C@H]3C(CCC4(O)CC(O)CC[C@]34C=O)C1=CC[C@H]2c1ccc(=O)oc1 (stereo not given in full) | -25.0% | 30.3% | -3.4% | -0.2 | ? | 10.3% | / | / | /
CC1CCOC(=O)C=CC=CC(=O)OC2CC3OC4C5OC5(C)C(O)CC4(COC(=O)C1O)C2(C)C31CO1 (stereo not given) | / | 23.8% | -1.7% | -6.1 | 0.517µM* | 0.8% | 4.0% | / | 0.366µM*
CCOc1cc2c(cc1OCC)-n1cccc1C(c1ccc(F)cc1)NC2 (stereo not given) | 4.1% | -19.4% | 3.1% | 1.3 | -14.7% | -0.8% | / | / | /
Cc1[nH]nc2c1C(c1ccccc1)SCC(=O)N2 (stereo not given) | / | ? | / | 2.9 | / | / | / | / | /
CCC[N+]12CCC(CC1)C(C(O)(c1ccccc1)c1ccccc1)C2 (stereo not given) | 2.2% | ? | -0.6% | -1.7 | 3.7% | 2.0% | / | / | /
C[C@]12CC[C@H](O)C[C@H]1CC[C@@H]1[C@@H]2CC[C@]2(C)[C@@H](C3=CC(=O)OC3)CC[C@]12O | ? | 1.4% | -2.5% | -6.0 | 0.259µM* | -8.2% | 2.9% | ? | 0.206µM*
CC(=O)OC1CC(OC2C(O)CC(OC3C(O)CC(OC4CCC5(C)C(CCC6C5CC(O)C5(C)C(C7=CC(=O)OC7)CCC65O)C4)OC3C)OC2C)OC(C)C1OC1OC(CO)C(O)C(O)C1O (stereo not given) | ? | 14.5% | -3.4% | -13.1 | 0.13µM* | -7.7% | 0.6% | ? | 0.164µM*
COC(=O)C1=C(c2ccc(-c3ccccc3)c(F)c2)C[C@@H]2CC[C@H]1N2C(=O)NCCOc1ccccc1 | ? | 4.7% | -0.6% | 1.5 | 18.4µM* | -2.3% | / | / | /
CC12CCC(O)CC1CCC1C2CCC2(C)C(C3=CC(=O)OC3)C(O)CC12O (stereo not given) | ? | 9.5% | -0.9% | -7.6 | 1.84µM* | 3.3% | 1.1% | ? | /
CC1=CC(C)CC(C)OC(=O)CC(c2ccc(O)cc2)NC(=O)C(Cc2c(Br)[nH]c3ccccc23)N(C)C(=O)C(C)NC(=O)C(C)C1 (stereo not given) | 1.84µM* | 6.9% | -1.6% | -1.0 | 0.581µM* | -4.6% | -11.2% | ? | 1.46µM*
CCC(C)N1C(=O)/C(=C\c2ccc(N3CCCCCC3)cc2)C(=O)NC1=S (stereo not given) | 0.7% | ? | -0.8% | -2.4 | 1.2% | -1.2% | / | / | /
CC12CC[C@H]3[C@@H](CCC4(O)C[C@H](O)CCC34/C=N/NC(=O)c3ccccc3[N+](=O)[O-])C1(O)CCC2C1=CC(=O)OC1 (stereo not given in full) | ? | 13.3% | -0.1% | -0.3 | 4.61µM* | 0.0% | 0.4% | ? | 7.31µM*
Cc1ccc(NC(=O)c2snnc2C)cc1Cl | -10.5% | -14.9% | 5.3% | -3.2 | ? | 8.1% | / | / | /
COc1cc2c(cc1Oc1ccccc1)NC(=O)C21CCN(C(=O)c2scnc2C)CC1 | / | 16.1% | / | / | / | / | / | / | /
